hgDAF12 agonist = H. glycines DAF-12 receptor agonists, primary screen, cell-based, luminescence, HEK293, GAL4 fusion, UAS-luciferase; 370,000 tested, 1.8% active; AID 687014, 2013; activation, % at 6.8 µM; HEK293 GAL4-hgDAF12 UAS-luciferase reporter, agonist luminescence; normalized to butyrate control; Nuclear hormone receptor DAF-12 (Heterodera glycines), GAL4 fusion;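 active = activation above a cutoff set at the mean of all screened compounds plus 3 SD, cut at about 10% in these data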;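 note: 0% = DMSO wells and 100% = sodium butyrate wells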
DAX1 inh-1 = DAX1 (NR0B1) inhibitors, primary screen, cell-based, HEK293, Gal4-DAX1, luciferase luminescence | Nuclear receptor subfamily 0 group B member 1 (Homo sapiens), P51843 | HEK293 Gal4-DAX1 luciferase reporter | inhibition, % at 6.75 µM | 340,000 tested, 0.99% active | AID 504766, 2011;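 active = inhibition above the mean over all tested compounds plus 3 SD, cut at about 4.2% in these data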;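 note: 0% = DAX1-transfected cells with DMSO and 100% = empty-vector control cells with DMSO; inhibition shows as a rise in luminescence from relieved DAX1 repression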
Target sequence (P51843 207-470 limits assumed): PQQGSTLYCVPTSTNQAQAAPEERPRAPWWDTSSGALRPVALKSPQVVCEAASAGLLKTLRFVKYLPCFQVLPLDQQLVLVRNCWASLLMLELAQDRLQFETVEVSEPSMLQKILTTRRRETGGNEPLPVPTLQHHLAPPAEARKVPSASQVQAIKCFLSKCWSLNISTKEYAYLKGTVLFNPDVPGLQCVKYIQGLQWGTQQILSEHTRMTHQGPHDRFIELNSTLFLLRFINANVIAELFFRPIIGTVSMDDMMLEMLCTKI
DAX1 inh-2 = DAX1 (NR0B1) inhibitors on StAR promoter, primary screen, cell-based, luminescence, SF-1 (NR5A1), full-length DAX-1; inhibition, % at 6.8 µM; 370,000 tested, 1.1% active; AID 652010, 2013; HEK293T StAR-luciferase reporter, SF-1/DAX-1 repression relief;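 active = inhibition above the mean over all tested compounds plus 3 SD, cut at about 3.6% in these data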;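 note: 0% = DAX-1 cells with DMSO and 100% = cells lacking DAX-1 with DMSO; higher inhibition means more luminescence from relief of DAX-1 repression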
hcDAF12 agonist = H. contortus DAF-12 nuclear receptor activators, primary screen, cell-based, luminescence, HEK293, lit1-tk-luc reporter | activation, % at 6.8 µM | 370,000 tested, 1.4% active | AID 652067, 2013 | HEK293 hcDAF-12 lit1-tk-luc reporter; 0% DMSO, 100% Δ7-dafachronic acid;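 active = activation above the mean of all tested compounds plus 3 SD, cut at about 5.5% in these data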;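 note: 100% = response to 3 µM Δ7-dafachronic acid high control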
ssDAF-12 act = S. stercoralis DAF-12 nuclear receptor activators, primary screen, cell-based, luminescence, HEK293, GRIP1 co-expression, lit1-tk-luc. Nuclear hormone receptor DAF-12 (Strongyloides stercoralis). HEK293 ssDAF-12/GRIP1 lit1-tk-luc reporter; % of 3 µM dafachronic acid response. activation, % at 6.8 µM. 370,000 tested, 1% active;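 active = activation above the mean over all tested compounds plus 3 SD, cut at about 0.9% in these data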;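 note: 0% = DMSO-only wells and 100% = 3 µM delta7-dafachronic acid wells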
* = called active by the depositor; · = no result shown. The list is not random: actives were taken first. Their share in the collection is about 4.1%.

SMILES	hgDAF12 agonist	DAX1 inh-1	DAX1 inh-2	hcDAF12 agonist	ssDAF-12 act
Cc1ccc(Sc2ccc(CN3CCCC3)cc2[N+](=O)[O-])cc1	-1	0	-1	0	-2
COc1cc(/C=N/N=C(\N)c2nonc2N)cc(OC)c1O	13*	4.2*	2	1	0
Cc1cccc(C(=O)OCC(=O)N2CCCCCC2)c1O	2	4.5*	2	5	0
COc1ccc(/C=N/Nc2ccccn2)cc1OC	3	·	1	0	-2
CC(OC(=O)c1cc(O)c2ccccc2c1O)C(=O)Nc1ccc(C(N)=O)cc1 (stereo unspecified)	1	1	-2	4	1.4*
COC(=O)c1n[nH]c2ccccc12	2	0	1	6.2*	1.0*
Cc1cccc(S(=O)(=O)Nc2ccc(-c3cn4ccccc4n3)cc2)c1	1	-1	-1	-1	-2
O=C(Nc1ccn(CCCNCC(c2ccccc2)c2ccccc2)c(=O)n1)OCc1ccccc1	1	4.4*	0	2	-2
CC1=C(C(=O)OCCc2ccccc2)C(c2ccsc2)NC(=O)N1C (stereo unspecified)	1	4.5*	-1	-4	-2
O=[N+]([O-])c1cccnc1N1CCCCC1	0	0	0	-1	-1
COc1cc(C(=O)Nc2ccc3ccccc3c2)cc(OC)c1OC	5	·	-1	1	-1
O=C(NCc1cccs1)c1nc(-c2cccs2)no1	2	4.3*	1	1	-1
N/C(=N\OC(=O)C12CC3CC(CC(C3)C1)C2)c1ccccn1	11*	1	2	4	-1
Fc1ccc(NC(=S)Nc2cccc(Cl)c2)cc1	1	1	0	-2	-1
N#Cc1ccc(CSc2nnc3[nH]c(=O)cc(N)n23)cc1	-1	0	0	-2	-1
COCCOC(=O)c1[nH]c2c(c1C)C(=O)C(C(=O)OC)C(C)C2 (stereo unspecified)	10*	3	3	3	0
CCOC(=O)c1[nH]c2ccccc2c1NC(=S)Nc1ccccc1	6	1	1	6.0*	2.0*
O=C(CSc1nnc(-c2ccccc2)n1Cc1ccccc1)N1CCOCC1	1	-1	0	0	0
O=C(Nc1cccc(C(F)(F)F)c1)Nc1nnc([C@@H]2C[C@H](O)[C@@H](CO)O2)s1	10*	·	0	-2	0
Cc1ccc2nc(-c3ccccc3)c(Cc3cccc(Cl)c3)n2c1	7	·	1	1	0
Cc1c(C(=O)Nc2ccncc2)oc2ccccc12	-1	0	-1	1	-2
COC1=C[C@H](C(=O)N[C@H]2CCCC[C@@H]2NC(C)=O)[C@H](C)[C@@H](c2ccccc2)CC1=O	1	·	0	-3	-2
O=C(CSc1nc2ccccc2c(=O)n1-c1ccccc1)N1CCc2ccccc2C1	0	-1	-1	2	1.0*
CSc1ccc(C=NNC(=O)c2cc(-c3ccc(Cl)cc3)n[nH]2)cc1	4	·	-2	2	-1
CCOCCCNC(=O)CNC(=S)N(Cc1ccccc1F)C1CCCCC1	0	-1	-1	-2	-2
SMILES	hgDAF12 agonist	DAX1 inh-1	DAX1 inh-2	hcDAF12 agonist	ssDAF-12 act
COc1ccc(C(=O)OCC(=O)c2c[nH]c3ccccc23)c(OC)c1	7	0	-2	5	1.7*
COc1ccc(S[C@]2(C(=O)N3CCN(c4ncccn4)CC3)CC(=O)N(c3ccc(Cl)cc3)[C@@H]2c2ccc(OC)cc2)cc1	-1	·	-1	0	-2
Cc1nn2c(-c3ccco3)nnc2c2ccccc12	2	1	1	5.9*	0
Cc1cc(Br)ccc1SCC(=O)OCC(O)=C(C#N)c1nc2ccccc2[nH]1	0	0	1	4	-1
NNC(=O)c1ccccc1OCCOc1ccccc1	0	3	0	3	2.7*
CN(C)c1ccc(C(C#N)c2ccc(Cl)cc2)nn1 (stereo unspecified)	3	0	0	0	-1
CCC(=O)Nc1nnc(/C=C/c2ccccc2)s1	6	5.3*	1	0	-1
Cc1ccnc(SCc2nc3ccccc3s2)n1	9	3	2	5.8*	0
CN(C)CCCN1C(=O)c2oc3ccc(F)cc3c(=O)c2C1c1cccnc1 (stereo unspecified)	11*	1	1	0	0
Cc1cc(-c2ccccc2)nc(N/N=C/c2ccc(O)cc2)n1	3	-1	3.9*	-1	-1
O=C(Cn1c2[n+](c3ccc(C(F)(F)F)cc31)CCCCC2)Nc1ccccc1	-1	0	0	5.9*	0
COc1ccc(Cn2cc(CN3[C@@H](C)COc4cc(Br)ccc4S3(=O)=O)nn2)cc1	2	·	-2	-1	-1
CCOC(=O)Cc1nc2ccccc2[nH]1	-3	0	0	0	-1
CCOC(=O)[C@]12CCCC=C1N(CCc1ccc(Cl)cc1)C(=O)[C@@H]2CC(=O)NCCC(C)C	1	·	0	-3	-2
COc1cccc(NC(=O)c2ccccc2F)c1	11*	2	2	3	-1
COc1ccc(Cn2c(=O)[nH]c3cc(C(=O)NCc4ccc5c(c4)OCO5)ccc3c2=O)cc1	0	-1	0	-3	-1
N/C(Cc1cccc2ccccc12)=N\O	2	0	1	5.7*	0
O=C(CSc1nc2[nH]ncc2c(=O)[nH]1)Nc1nccs1	-1	·	0	2	7.5*
O=C1CNC(=O)/C(=C/c2ccco2)N1	-5	4.4*	0	0	-1
CCN(CC)CCCn1c2c(c(SCC(=O)Nc3cc(C)cc(C)c3)nc1=O)CCC2	-1	0	4.4*	0	-1
COC(=O)[C@]12C[C@H](CC(=O)NCCCCc3ccccc3)C(=O)N(CCC3=CCCCC3)C1=C[C@H](C(C)C)O[C@@H]2C1CC1	3	·	0	-3	-1
O=C(c1cccc(F)c1F)N(Cc1ccccn1)CC1CCCO1 (stereo unspecified)	0	·	0	-2	-1
CCOC(=O)c1[nH]c2ccccc2c1NC(=S)Nc1cccc(C)c1	-1	4	-1	5.8*	0
CC1CCN(CC(=O)c2cccs2)CC1	10	-1	0	1	0
C/C(=N\NC(=O)c1ccc(F)cc1)c1cccc(NC(=O)c2cccc(F)c2)c1	3	0	1	3	-1
